Values joined by “and” are separate entries in the source; they are usually repeats but may differ in a detail not shown here. Identical values can stand only once. Records with an inconclusive call do not appear. Where a structure was tested more than once in an assay, its records may differ in their call. Active and inactive are the calls of the source. Unless noted, calls come from the whole dose curve.
Columns and labels:
[1] = Nuclear factor erythroid 2-related factor 2/antioxidant responsive element (Nrf2/ARE) small molecule agonists: qHTS cell viability counter screen in human keratinocytes (AID 1919968; active = well fitted curve in the direction sought with a large enough effect in the repeat runs; an effect the other way counts as inactive or inconclusive; note: nearly all actives have a fitted effect of over 55% in size; note: potency is the fitted concentration of half-maximal effect)
Method in brief: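 HaCaT ARE reporter line, 1,500 cells/well; 5 h settle, 37 C/5% CO2; cpd in DMSO pinned; 23 h exposure; CellTiter-Fluor, 1 h; fluorescence.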

[2] = Nuclear factor erythroid 2-related factor 2/antioxidant responsive element (Nrf2/ARE) small molecule agonists: luciferase reporter gene qHTS assay in human keratinocytes (AID 1919969); note: nearly all actives have a fitted effect of over 35% in size; note: potency is the fitted concentration of half-maximal effect
[3] = target: Gonadotropin-releasing hormone receptor (Homo sapiens) (UniProt P30968); assay: Human gonadotropin-releasing hormone receptor (GnRHR) small molecule agonists, calcium flux assay in GnRHR-HEK293 cells (AID 1920063); note: nearly all actives have a fitted effect of over 35% in size
Gonadotropin-releasing hormone receptor (Homo sapiens), sequence (P30968 whole entry, looked up): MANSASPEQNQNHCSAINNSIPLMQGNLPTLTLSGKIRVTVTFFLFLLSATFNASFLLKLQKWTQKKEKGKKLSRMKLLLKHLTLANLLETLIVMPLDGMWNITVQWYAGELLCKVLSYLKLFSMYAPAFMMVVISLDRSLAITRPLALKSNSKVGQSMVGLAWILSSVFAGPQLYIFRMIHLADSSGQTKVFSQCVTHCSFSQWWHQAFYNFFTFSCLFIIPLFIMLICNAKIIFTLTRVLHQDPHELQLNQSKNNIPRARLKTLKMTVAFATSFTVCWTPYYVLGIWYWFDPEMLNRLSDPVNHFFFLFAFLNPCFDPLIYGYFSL
Method in brief: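 GnRHR-HEK293, 1500 cells/well, 18 h 37 C/5% CO2; Ca dye 1 h 37 C; cpd pinned (DMSO), agonist mode; kinetic FL 480/540, 3 min, 1 s reads; 15 conc, n=3.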

[4] = target: KiSS-1 receptor (Homo sapiens) (UniProt Q969F8); assay: Human kisspeptin (KISS1R) small molecule agonists, calcium flux assay in KISS1R-HEK293 cells (AID 1920064; active = well fitted curve in the direction sought with a large enough effect in the repeat runs; an effect the other way counts as inactive or inconclusive)
KiSS-1 receptor (Homo sapiens), sequence (Q969F8 whole entry, looked up): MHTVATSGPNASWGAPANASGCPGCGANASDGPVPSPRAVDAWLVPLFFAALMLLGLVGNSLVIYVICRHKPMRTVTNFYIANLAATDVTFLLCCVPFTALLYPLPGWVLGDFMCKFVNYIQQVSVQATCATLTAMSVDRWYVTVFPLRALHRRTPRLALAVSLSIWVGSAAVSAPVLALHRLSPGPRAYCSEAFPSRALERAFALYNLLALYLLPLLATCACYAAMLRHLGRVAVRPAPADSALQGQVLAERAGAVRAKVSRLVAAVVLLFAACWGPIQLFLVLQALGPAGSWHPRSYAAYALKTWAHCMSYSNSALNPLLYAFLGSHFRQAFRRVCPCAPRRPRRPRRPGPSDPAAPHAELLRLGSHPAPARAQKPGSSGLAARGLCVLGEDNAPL
Method in brief: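 Stable human KISS1R HEK293 line; 18 h plating, 37 C/5% CO2; calcium dye 1 h 37 C; compound pin transfer; kinetic fluorescence Ex/Em 480/540, 3 min.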

[5] = G protein-coupled receptor (GPCR) small molecule agonists, calcium flux assay: HEK293 wild type cell line counter screen (AID 1920065)
Method in brief: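 Kinetic fluorescence at Ex/Em 480/540, recorded every second over 3 min, served as the read-out after compound addition. Each compound was tested at 15 concentrations in triplicate on cells pre-loaded with calcium dye for 1 h.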

[6] = p53 small molecule agonists, cell-based qHTS assay with human liver microsomes (AID 1963577);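 note: p53 response element beta-lactamase reporter cells with liver microsomes plus NADPH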
Method in brief: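 16 h, 37 C exposure of p53RE-bla cells to compounds with human liver microsomes and NADPH (0.5 mg/mL final each); detection via LiveBLAzer mixture, 2 h dark at room temperature.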

[7] = p53 small molecule agonists, cell-based qHTS assay with rat liver microsomes (AID 1963578)
Method in brief: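 With rat liver microsomes and NADPH present (0.5 mg/mL final each), p53RE-bla cells are treated with compound for 16 h at 37 C. LiveBLAzer detection mixture is then applied for 2 h at room temperature in the dark.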

[8] = p53 small molecule agonists, cell-based qHTS assay with human liver microsomes: qHTS cell viability counter screen (AID 1963579); note: nearly all actives have a fitted effect of over 45% in size
Method in brief: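 In this multiplexed counter screen, the reporter plates were subsequently treated with CellTiter-Glo so that cell viability, reflected by luminescence, could be recorded for p53RE-bla cells dosed 16 h with compounds under microsomal activation (HLM and NADPH).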

[9] = p53 small molecule agonists, cell-based qHTS assay with rat liver microsomes: qHTS cell viability counter screen (AID 1963580); note: nearly all actives have a fitted effect of over 45% in size
Method in brief: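 In HCT-116 cells carrying a p53 response element-bla reporter, compounds were metabolically activated in situ by rat liver microsomes with NADPH over 16 h. Cell ATP content then served as the cytotoxicity measure.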

[10] = p53 small molecule agonists, cell-based qHTS assay: qHTS cell viability counter screen (AID 1963581); note: nearly all actives have a fitted effect of over 45% in size
Method in brief: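 HCT-116 p53RE-bla cells, 4,000/well, plated 5 h before compound pin transfer; 16 h at 37 C; bla substrate 2 h RT; then CellTiter-Glo, 30 min RT, luminescence.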

[11] = p53 small molecule agonists, cell-based qHTS assay (AID 1963582; active = well fitted activation curve with a large enough effect in the signal ratio in the repeat runs, not every such curve was filed as active; the % refers to the signal ratio)
Method in brief: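 Reporter line: p53RE-bla. Pre-incubation 5 h, 37 C, 5% CO2; compound (DMSO, pin tool) 16 h, 37 C; B/G FRET substrate 2 h RT; fluorescence intensity read.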

[12] = target: 5-hydroxytryptamine receptor 2A (Homo sapiens) (UniProt P28223); assay: 5-hydroxytryptamine receptor 2A (HTR2A) small molecule antagonists, cell-based qHTS assay (AID 1963586); note: nearly all actives have a fitted effect of over 45% in size
5-hydroxytryptamine receptor 2A (Homo sapiens), sequence (P28223 whole entry, looked up): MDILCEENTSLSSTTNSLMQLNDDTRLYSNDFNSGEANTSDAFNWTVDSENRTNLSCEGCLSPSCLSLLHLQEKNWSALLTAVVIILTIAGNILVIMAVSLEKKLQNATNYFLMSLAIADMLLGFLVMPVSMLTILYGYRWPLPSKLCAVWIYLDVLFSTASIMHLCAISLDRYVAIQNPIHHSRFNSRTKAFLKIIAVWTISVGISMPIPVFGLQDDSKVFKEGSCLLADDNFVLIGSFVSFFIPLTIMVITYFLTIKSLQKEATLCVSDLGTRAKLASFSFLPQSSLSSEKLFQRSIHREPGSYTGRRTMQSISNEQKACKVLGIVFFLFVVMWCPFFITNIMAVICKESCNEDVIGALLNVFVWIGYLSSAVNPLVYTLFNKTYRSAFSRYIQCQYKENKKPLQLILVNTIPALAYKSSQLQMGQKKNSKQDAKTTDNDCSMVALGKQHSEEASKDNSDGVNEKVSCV
Method in brief: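 Antagonist-mode intracellular calcium assay: DOI (4 nM) added after 5 min compound pre-incubation at room temperature to dye-loaded HTR2A-CHO cells. Fluorescence followed for 3 min, sampled every second.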

[13] = target: 5-hydroxytryptamine receptor 2A (Homo sapiens) (UniProt P28223); assay: 5-hydroxytryptamine receptor 2A (HTR2A) small molecule agonists, cell-based qHTS assay (AID 1963587); note: nearly all actives have a fitted effect of over 30% in size
Method in brief: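 HTR2A-CHO cells, plated 18 h at 37 C/5% CO2, dye-loaded 1 h at 37 C; compounds in DMSO added by pin tool (agonist mode). Intracellular calcium flux read as kinetic fluorescence on FDSS over 2 min at 1 s intervals.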

[14] = target: Muscarinic acetylcholine receptor M1 (Homo sapiens) (UniProt P11229); assay: Cholinergic receptor muscarinic 1 (CHRM1) small molecule antagonists, cell-based qHTS assay (AID 1963588); note: nearly all actives have a fitted effect of over 40% in size; note: potency is the fitted concentration of half-maximal effect
Muscarinic acetylcholine receptor M1 (Homo sapiens), sequence (P11229 whole entry, looked up): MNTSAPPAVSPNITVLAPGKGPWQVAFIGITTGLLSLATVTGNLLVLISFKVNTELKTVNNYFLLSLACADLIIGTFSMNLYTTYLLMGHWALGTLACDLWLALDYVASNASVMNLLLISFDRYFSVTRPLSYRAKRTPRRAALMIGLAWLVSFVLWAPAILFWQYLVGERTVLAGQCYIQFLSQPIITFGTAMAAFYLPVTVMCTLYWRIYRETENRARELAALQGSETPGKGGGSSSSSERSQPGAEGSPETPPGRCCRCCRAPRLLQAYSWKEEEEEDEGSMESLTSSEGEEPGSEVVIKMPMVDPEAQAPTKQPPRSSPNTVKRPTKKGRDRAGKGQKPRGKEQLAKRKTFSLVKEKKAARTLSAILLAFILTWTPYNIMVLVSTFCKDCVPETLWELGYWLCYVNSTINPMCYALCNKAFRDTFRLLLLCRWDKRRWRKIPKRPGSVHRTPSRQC
Method in brief: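 CHRM1-CHO calcium-flux assay, antagonist mode. Cells were seeded 18 h, dye-loaded 1 h at 37 C and given compound for 5 min at RT, then acetylcholine was added at 50nM. FDSS fluorescence was read 3 min; 15 concentrations, three runs.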

[15] = target: Muscarinic acetylcholine receptor M1 (Homo sapiens) (UniProt P11229); assay: Cholinergic receptor muscarinic 1 (CHRM1) small molecule agonists, cell-based qHTS assay (AID 1963589); note: nearly all actives have a fitted effect of over 35% in size
Method in brief: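 Human M1 in stable CHO line; 18 h plating, 1 h dye load 37 C; cpd added (agonist mode); Ca2+ fluorescence kinetic read, 1 s intervals; 15 conc, 3 runs.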

[16] = cAMP Responsive Elements (CRE) small molecule agonists, cell-based qHTS assay (AID 1963590)
Method in brief: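 HEK 293T CRE-bla, 2,000 cells/well, 18 h preincubation 37 C/5% CO2; cpds (DMSO) pinned, 3 h; LiveBLAzer B/G FRET substrate, 2 h RT.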

[17] = cAMP Responsive Elements (CRE) small molecule antagonists, cell-based qHTS assay (AID 1963591; active = well fitted inhibition curve with a large enough effect in the signal ratio in the repeat runs, not every such curve was filed as active; the % refers to the signal ratio)
Method in brief: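 Beta-lactamase reporter read by FRET substrate (LiveBLAzer B/G) after 2 h at room temperature. CRE-bla HEK293T cells had received compound plus 0.25 uM (final) NKH477 for 3 h at 37 °C.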

[18] = target: D(2) dopamine receptor (Homo sapiens) (UniProt P14416); assay: Dopamine D2 receptor (DRD2) small molecule agonists, cell-based qHTS assay (AID 1963594); note: nearly all actives have a fitted effect of over 35% in size
D(2) dopamine receptor (Homo sapiens), sequence (P14416 whole entry, looked up): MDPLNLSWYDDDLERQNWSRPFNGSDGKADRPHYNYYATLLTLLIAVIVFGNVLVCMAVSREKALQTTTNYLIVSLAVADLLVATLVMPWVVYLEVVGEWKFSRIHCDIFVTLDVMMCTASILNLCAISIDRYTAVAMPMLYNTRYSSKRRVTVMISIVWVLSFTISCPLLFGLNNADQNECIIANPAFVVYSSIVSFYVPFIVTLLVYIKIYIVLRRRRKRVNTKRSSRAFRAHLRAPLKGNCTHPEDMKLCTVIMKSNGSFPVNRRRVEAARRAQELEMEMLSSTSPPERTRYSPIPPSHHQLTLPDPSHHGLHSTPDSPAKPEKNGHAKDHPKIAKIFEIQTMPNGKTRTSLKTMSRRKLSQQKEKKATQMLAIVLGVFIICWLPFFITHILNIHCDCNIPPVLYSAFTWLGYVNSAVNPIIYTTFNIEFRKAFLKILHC
Method in brief: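 HEK293 cells stably expressing DRD2 were cultured 24 h at 37 C, then given Ro20-1724 (0.1 mM final) and compounds for 10 min at room temperature. NKH477 (200nM) was then added for 30 min. cAMP was read by HTRF.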

[19] = target: D(2) dopamine receptor (Homo sapiens) (UniProt P14416); assay: Dopamine D2 receptor (DRD2) small molecule antagonists, cell-based qHTS assay (AID 1963595; active = well fitted inhibition curve with a large enough effect in the signal ratio in the repeat runs, with a control signal flat; the % refers to the signal ratio)
Method in brief: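 HTRF cAMP read-out at 665 and 620 nm emission (340 nm excitation). Antagonist mode: compounds were tested against 12 nM quinpirole in DRD2-HEK293 cells, with 200 nM NKH477 raising cAMP and 0.1 mM Ro20-1724 blocking its breakdown.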

[20] = target: Beta-2 adrenergic receptor (Homo sapiens) (UniProt P07550); assay: Adrenergic beta2 receptor (ADRB2) small molecule antagonists, cell-based qHTS assay (AID 1963592); note: series mostly up to about 92 µM; nearly all actives have a fitted effect of over 50% in size
Beta-2 adrenergic receptor (Homo sapiens), sequence (P07550 whole entry, looked up): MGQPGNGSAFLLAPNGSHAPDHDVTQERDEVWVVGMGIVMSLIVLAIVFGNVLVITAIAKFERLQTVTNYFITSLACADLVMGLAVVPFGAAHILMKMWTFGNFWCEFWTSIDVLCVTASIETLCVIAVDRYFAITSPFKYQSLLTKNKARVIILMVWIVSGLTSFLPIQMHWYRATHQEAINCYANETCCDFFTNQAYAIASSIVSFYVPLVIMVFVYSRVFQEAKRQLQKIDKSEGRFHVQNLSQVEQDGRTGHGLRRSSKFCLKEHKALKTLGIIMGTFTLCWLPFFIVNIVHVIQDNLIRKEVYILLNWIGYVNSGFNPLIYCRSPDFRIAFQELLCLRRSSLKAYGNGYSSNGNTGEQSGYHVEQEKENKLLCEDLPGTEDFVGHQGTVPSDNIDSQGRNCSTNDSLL
Method in brief: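 Cells (CHO, stable ADRB2 overexpression) incubated 18-20hr at 37C; compounds added from DMSO; agonist mix (1nM isoproterenol, 100uM IBMX, 25uM Ro-20-1724) added; 0.5hr RT; d2-cAMP and anti-cAMP-cryptate added; 1hr RT; 665/615 nm read.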

Measured: Potency

[O-]/[N+](=N\O)c1ccccc1
active: [2] 68 µM and 34.4 µM
not listed: [20]
inactive: all other assays above

Oc1ccc2ccccc2c1N=Nc1ccccc1
active: [2] 30.6 µM and 21.7 µM
472 nM (active) and inactive: [14]
inactive: all other assays above

CCCCCCCCCCCCCCCO
54.9 µM (active) and inactive: [2]
inactive: all other assays above

c1ccc2n[nH]nc2c1
not listed: [20]
inactive: all other assays above

c1ccc2[nH]ccc2c1
6.01 µM (active) and inactive: [2]
8.49 µM (active) and inactive: [1]
inactive: all other assays above

C=C(C)C(=O)OCCCCCCCCCCCC
inactive: all assays above

COc1ccccc1[N+](=O)[O-]
not listed: [20]
inactive: all other assays above

From PubChem BioAssay (Tox21)
